# Reference: ChEMBL document CHEMBL4808148, “HDAC6 screening dataset using tau-based substrate in an enzymatic assay yields selective inhibitors and activators” (2021)
# Screen size: about 5,600 compounds; about 390 (7%) showed an effect of 50% or more. The sample holds strong results, similar compounds and a random draw of the others, so the mix is not that of the screen. Non-standard residues stand in square brackets, D forms with d. Residues, ends and D or L forms follow the SMILES beside them. dPhe(4-Cl) = N[C@H](Cc1ccc(Cl)cc1)C(=O)O; d2Nal = N[C@H](Cc1ccc2ccccc2c1)C(=O)O; dCit = NC(=O)NCCC[C@@H](N)C(=O)O; d3Pal = N[C@H](Cc1cccnc1)C(=O)O
# Biological target: T1, Protein deacetylase HDAC6 (Homo sapiens) (UniProt Q9UBN7)
# T1 sequence (whole entry): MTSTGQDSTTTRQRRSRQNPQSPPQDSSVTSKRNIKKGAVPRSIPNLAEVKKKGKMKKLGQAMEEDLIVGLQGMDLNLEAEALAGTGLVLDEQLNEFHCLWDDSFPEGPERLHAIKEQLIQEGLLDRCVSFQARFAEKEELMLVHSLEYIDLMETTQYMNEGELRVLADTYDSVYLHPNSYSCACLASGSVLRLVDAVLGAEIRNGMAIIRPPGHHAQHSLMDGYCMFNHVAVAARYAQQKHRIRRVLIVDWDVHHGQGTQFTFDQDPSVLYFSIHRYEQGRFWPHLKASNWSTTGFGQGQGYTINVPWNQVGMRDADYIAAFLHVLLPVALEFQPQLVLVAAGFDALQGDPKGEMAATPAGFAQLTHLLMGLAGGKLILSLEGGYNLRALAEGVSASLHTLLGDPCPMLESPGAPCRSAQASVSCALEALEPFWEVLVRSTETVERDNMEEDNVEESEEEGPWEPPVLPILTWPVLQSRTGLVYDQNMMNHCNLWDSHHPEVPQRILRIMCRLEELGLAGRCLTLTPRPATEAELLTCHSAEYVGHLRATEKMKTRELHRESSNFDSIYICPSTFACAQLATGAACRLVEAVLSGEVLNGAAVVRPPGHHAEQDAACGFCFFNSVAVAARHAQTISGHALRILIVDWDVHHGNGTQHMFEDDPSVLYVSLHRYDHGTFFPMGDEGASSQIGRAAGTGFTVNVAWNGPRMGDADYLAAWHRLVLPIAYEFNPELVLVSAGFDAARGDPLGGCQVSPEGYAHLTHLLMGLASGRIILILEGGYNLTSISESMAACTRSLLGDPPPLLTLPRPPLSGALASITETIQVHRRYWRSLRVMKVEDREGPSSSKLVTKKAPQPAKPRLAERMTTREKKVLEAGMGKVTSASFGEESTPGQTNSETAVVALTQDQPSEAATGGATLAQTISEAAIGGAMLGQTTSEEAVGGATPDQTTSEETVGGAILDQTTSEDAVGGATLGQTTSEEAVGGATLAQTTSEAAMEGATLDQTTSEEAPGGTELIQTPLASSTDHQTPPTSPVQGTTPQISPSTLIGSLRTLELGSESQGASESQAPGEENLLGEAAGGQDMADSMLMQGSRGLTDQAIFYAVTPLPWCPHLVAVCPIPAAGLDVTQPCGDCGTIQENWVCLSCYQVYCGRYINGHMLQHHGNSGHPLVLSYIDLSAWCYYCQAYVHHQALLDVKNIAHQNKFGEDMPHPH
# Conditions: at 10 µM
row,Structure (SMILES),inhibition
1,CN(C)CCCN1c2ccccc2Sc2ccc(Cl)cc21,59.7%
2,O=C(CN1CCN(C(=O)c2ccco2)CC1)Nc1cc(C(F)(F)F)ccc1Cl,18.3%
3,O=C(O)COCCN1CCN([C@H](c2ccccc2)c2ccc(Cl)cc2)CC1,-6.59%
4,O=C(O)/C=C/c1ccc(-c2ccc(O)c(C34CC5CC(CC(C5)C3)C4)c2)cc1,30.5%
5,C/N=C(/NC#N)NCCSCc1csc(NC(=N)N)n1,4.88%
6,O=C(CN1CCNCC1)NC1CCCCC1,18.3%
7,NCCCCCC(O)(P(=O)(O)O)P(=O)(O)O,0.9%
8,N=C(Nc1ccc(I)cc1)NC1C2CC3CC(C2)CC1C3 (stereo not given),1.97%
9,Cc1cc(-c2nc3cc(F)ccc3s2)ccc1NC(=O)[C@@H](N)CCCCN,28.4%
10,NC(=O)NC1NC(=O)NC1=O (stereo not given),1.79%
11,COC(=O)CC1CC(c2ccc(O)cc2)=NO1 (stereo not given),96.7%
12,O=C(Nc1ccccc1)C12CC1/C(=N\O)c1ccccc1O2 (stereo not given),16.1%
13,CC[C@@H]1C[C@H](N(Cc2cc(C(F)(F)F)cc(C(F)(F)F)c2)C(C)=O)c2cc(C(F)(F)F)ccc2N1C(=O)OC(C)C,3.27%
14,COc1ccc([C@@H]2CC(=O)c3c(O)cc(O)cc3O2)cc1O,94.9%
15,CCN(CC)CCCN(c1ccccc1)C1Cc2ccccc2C1,9.47%
16,O=C1OC(OC(=O)c2cccnc2Nc2cccc(C(F)(F)F)c2)c2ccccc21 (stereo not given),4.26%
17,Sc1nc2ccccc2s1,52.6%
18,Cn1cc(C(=O)OCC2CCN(CCNS(C)(=O)=O)CC2)c2ccccc21,-8.82%
19,Oc1ccc2ccccc2c1SSc1c(O)ccc2ccccc12,0.31%
20,CC1(C)N=C(N)N=C(N)N1OCCCOc1cc(Cl)c(Cl)cc1Cl,12%
21,CCCCC/N=c1/ccn(Cc2ccccc2)c2ccccc12,-3.26%
22,CC(C)C[C@H](NC(=O)CNC(=O)[C@H](Cc1ccc(O)cc1)NC(=O)[C@H](CO)NC(=O)[C@H](Cc1c[nH]c2ccccc12)NC(=O)[C@H](Cc1cnc[nH]1)NC(=O)[C@@H]1CCC(=O)N1)C(=O)N[C@@H](CCCNC(=N)N)C(=O)N1CCC[C@H]1C(=O)NCC(N)=O,18.4%
23,CCCC(=O)C1CCN(c2ncnc3c2CN(C(=O)c2ccc(-c4ccccc4)cc2)CC3)CC1,2.41%
24,COc1cc(COc2cc(N)c(Cl)cc2C(=O)CCC2CCN(CCNS(C)(=O)=O)CC2)cc(OC)c1,28.1%
25,COc1cccc(CCc2ccccc2OCC(CN(C)C)OC(=O)CCC(=O)O)c1 (stereo not given),-7%

row,Structure (SMILES),inhibition
1,NC(=O)[C@H]1CCS[C@@H]2C[C@]3(CCCN3C(=O)Cc3ccc(NC(=O)COc4ccc(Cl)cc4Cl)cc3)C(=O)N12,3.16%
2,O=C(CN1C2=NCCN2c2ccccc21)c1ccc(-c2ccccc2)cc1,11.4%
3,CCCc1cc(C)[nH]c(=O)c1CNC(=O)c1cc(-c2ccc(N3CCN(C(C)C)CC3)nc2)cc2c1cnn2C(C)C,8.48%
4,Oc1cc(O)c2cc(O)c(-c3cc(O)c(O)c(O)c3)[o+]c2c1,38.4%
5,CCO[C@@H](Cc1ccc(OCCc2ccc(OS(C)(=O)=O)cc2)cc1)C(=O)O,-7.27%
6,Nc1nc(N)c2nc(-c3cccc(O)c3)cnc2n1,88.7%
7,CN1c2cc3c(cc2N=C(c2ccc(C(=O)O)cc2)c2ccccc21)C(C)(C)CCC3(C)C,27.7%
8,Cc1sc(N)c(C(=O)c2cccc(C(F)(F)F)c2)c1C,17.1%
9,CC(C)[C@@H]1CC[C@@H](C)C[C@H]1O,2.89%
10,NS(=O)(=O)c1nn2cc(-c3ccccc3)nc2s1,96.2%
11,c1cc(-c2sc(-c3ccncc3)c(-c3ccncc3)c2-c2ccncc2)ccn1,17%
12,CN(CCCN1c2ccccc2CCc2ccccc21)CC(=O)c1ccc(Cl)cc1,35.1%
13,C[C@@H](NCc1cc(Br)cc2nc(O)c(O)nc12)P(=O)(O)O,7.12%
14,O=c1c(-c2ccc(O)cc2)coc2c(C3OC(CO)C(O)C(O)C3O)c(O)ccc12 (stereo not given),5.48%
15,CCc1[nH]c(=O)[nH]c1C(=O)c1ccncc1,-6.73%
16,COC(=O)c1ccccc1O,25.3%
17,Cc1ccc(NC2=CC(=O)c3sc(C)nc3C2=O)cc1,53.2%
18,O=C(c1ccc(F)cc1)C1CCN(CCn2c(=S)[nH]c3ccccc3c2=O)CC1,13.2%
19,c1cc(CN2CCCCC2)cc(OCCCNc2nc3ccccc3s2)c1,59.6%
20,COc1cc(N2CCC(N(C)C)CC2)ccc1Nc1ncc(Cl)c(Nc2ccccc2P(C)(C)=O)n1,3.02%
21,O=C(O)c1ccc(CN2CCC(CN[C@@H]3C[C@H]3c3ccccc3)CC2)cc1,59.3%
22,O=C(Nc1ccc(O)cc1)c1ccccc1O,85.3%
23,O=C(Nc1cccnc1)c1cc(-c2ccnc(F)c2)ccc1OCc1ccccc1,9.93%
24,Cc1nn(-c2ccccc2)c(C)c1/C=N/N1CCN(Cc2ccccc2)CC1,9.22%
25,COc1c(OCCCN2CCOCC2)ccc2c1N=C(NC(=O)c1cnc(N)nc1)N1CCN=C21,8.29%

row,Structure (SMILES),inhibition
1,CCCCc1nc2cc(/C=C/C(=O)NO)ccc2n1CCN(CC)CC,102%
2,O=C(CCCl)NCc1ccccc1,-3.62%
3,CN1CCN(c2ccc3nc(-c4c(N)c5c(F)cccc5[nH]c4=O)[nH]c3c2)CC1,86.8%
4,O=c1c(O)c(-c2ccc(O)cc2O)oc2cc(O)cc(O)c12,92.5%
5,COc1ccc(S(=O)(=O)N2c3ccc(Cl)cc3[C@](O)(c3ccccc3Cl)[C@@H]2C(=O)N2CCC[C@H]2C(N)=O)cc1OC,-7.22%
6,c1ccc(N2CCN(CCCOc3ccc4c(c3)OCO4)CC2)cc1,8.38%
7,CCNC(=O)[C@@H]1CCCN1C(=O)[C@H](CCCNC(=N)N)NC(=O)[C@H](CC(C)C)NC(=O)[C@@H](CC(C)C)NC(=O)[C@H](Cc1ccc(O)cc1)NC(=O)[C@H](CO)NC(=O)[C@H](Cc1c[nH]c2ccccc12)NC(=O)[C@H](Cc1c[nH]cn1)NC(=O)[C@@H]1CCC(=O)N1,33.6%
8,CN(C)CCC=C1c2ccccc2COc2ccccc21,-7.53%
9,CCC(C)(C)C(=O)C(=O)N1CCC[C@H]1C(=O)OCCCc1cccnc1,-5.62%
10,Cc1cc(NCCO)nc(-c2ccc(Br)cc2)n1,85.2%
11,Cc1cc(N)c2ccccc2[n+]1CCCCCCCCCC[n+]1c(C)cc(N)c2ccccc21,-8%
12,S=C(NCCc1ccccn1)Nc1ccc(Br)cn1,8.48%
13,Cc1ccc2nc(NCCN)c3ncc(C)n3c2c1,4.14%
14,N[C@@H](CCNCc1ccc(Cl)cc1)C(=O)N1CCCCC1,0.96%
15,O=C(Nc1cccc(Br)c1)c1cccc(S(=O)(=O)N2CCCCCC2)c1,12.5%
16,COc1ccc2cc1Oc1cc3c(cc1OC)CC[N+](C)(C)[C@H]3Cc1ccc(cc1)Oc1c(OC)c(OC)cc3c1[C@@H](C2)[N+](C)(C)CC3,16.5%
17,CC(=O)Oc1ccccc1C(=O)O,2.2%
18,O=C1c2ccccc2C(=O)C1c1ccccc1,7.2%
19,CC(=O)Oc1c(C)cc(OCC(O)CNC(C)C)c(C)c1C (stereo not given),28.4%
20,COc1cc(/C=C/c2ccc(O)cc2)cc(OC)c1,99%
21,CC(=O)O[C@]1(C(C)=O)CC[C@H]2[C@@H]3CCC4=CC(=O)CCC4=C3[C@@H](c3ccc(N(C)C)cc3)C[C@@]21C,7.8%
22,CC(=O)N[C@H](Cc1ccc2ccccc2c1)C(=O)N[C@H](Cc1ccc(Cl)cc1)C(=O)N[C@H](Cc1cccnc1)C(=O)N[C@@H](CO)C(=O)N[C@@H](Cc1ccc(O)cc1)C(=O)N[C@H](CCCNC(N)=O)C(=O)N[C@@H](CC(C)C)C(=O)N[C@@H](CCCNC(=N)N)C(=O)N1CCC[C@H]1C(=O)N[C@H](C)C(N)=O (Ac-[d2Nal][dPhe(4-Cl)][d3Pal]SY[dCit]LRP[dA]-NH2),30.9%
23,O=C1Nc2ccccc2/C1=C1/Nc2ccccc2C1=O,60.6%
24,NC(N)=O,5.48%
25,COc1cc(OC)c2c(=O)[nH]c(-c3cc(C)c(OCCO)c(C)c3)nc2c1,80.1%

row,Structure (SMILES),inhibition
1,CCCCOc1ccc(C(=O)CCN2CCCCC2)cc1,4.77%
2,C[C@]12CCC(=O)C=C1CC[C@@H]1[C@@H]2[C@@H](O)C[C@@]2(C)[C@H]1CC[C@]2(O)C(=O)CO,12%
3,O=C(/C=C/c1ccc(O)c(O)c1)c1ccc(O)cc1O,97.5%
4,Cc1cccc(C)c1NC(=O)c1ccccc1C(=O)O,2.75%
5,COC(=O)c1ccc(O)cc1,16.3%
6,CS(=O)(=O)c1ccc(-c2cc(Br)sc2-c2ccc(F)cc2)cc1,-5.78%
7,Nc1nc(N)c(N=O)c(OCC2CCCCC2)n1,81.8%
8,N#Cc1cc(CN2CCC(Nc3ncnc4sc(Cl)cc34)CC2)ccc1F,6.29%
9,c1ccc2cc(C3=NCCN3)ncc2c1,3.66%
10,Cc1noc(-c2ccc(-c3ccc(CC(=O)O)cc3)cc2)c1NC(=O)O[C@H](C)c1ccccc1,15.4%
11,O=S(=O)(c1cccc2c(O)nccc12)N1CCCNCC1,9.53%
12,Clc1cccc(-n2nnnc2NCc2ccccc2Oc2ccccn2)c1Cl,0.62%
13,O=C(O)c1cnn(-c2nc3cc(OC(F)(F)F)c(Cl)cc3[nH]2)c1,59.5%
14,Cn1ccnc1S,-0.6%
15,O=C(O)COc1ccc(C(=O)c2cccs2)c(Cl)c1Cl,19.9%
16,CN(C)C(=O)N[C@H]1CC[C@H](CCN2CCN(c3cccc(Cl)c3Cl)CC2)CC1,18.9%
17,NCCNS(=O)(=O)c1ccc(Cl)c2ccncc12,8.69%
18,CCCOC(=O)c1ccc(O)cc1,73%
19,Clc1ccc(CCCOCCCN2CCCCC2)cc1,4.84%
20,CCCCCN1CCC(C(N)=O)CC1,3.67%
21,c1ccc(CNCc2ccc(CN3CCCNCCNCCCNCC3)cc2)nc1,-1.23%
22,COc1cc2ncnc(Nc3ccc(Oc4ccccc4)cc3)c2cc1OC,1.72%
23,CN(C)CC/C=C1\c2ccccc2CSc2ccccc21,33.1%
24,CCOC(=O)c1ncc2[nH]c3cccc(OC(C)C)c3c2c1C,-0.9%
25,Cc1ccc2c(c1)C(=O)[C@]1(O)CCN(c3ccccc3)C1=N2,-8.19%
